PubChem BioAssay AID1159580 (chemical genetic matrix, 2015)
Several values for one entry are separate records, joined by “and”; a condition that tells them apart may be missing. Identical values can stand only once. Screen size: about 5,500 compounds; about 2,000 (36%) were called active. Inconclusive results (about 18%) are left out. Cut-off read from the data, not from the text of the source: active = normalized growth mostly below about 0.91 (no sharp cut-off); inconclusive = no clear call, values can overlap the other calls; inactive = mostly above about 0.92. The list shows a part of the results.

Assay: chemical genetic growth profiling, strain panel (AID 1159580);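 note: tested at 20 µM; growth read once vehicle control cultures reached saturation at 30 °C; 1 = growth at the plate median or of vehicle wells; lower values mean less growth of the strain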
Settings: S. cerevisiae deletion strains, growth OD

Measured: normalized growth

CCC(N)C(O)c1ccc(O)c(O)c1 (configuration not stated)
inactive: locus YAL013W, strain DEP1, hits give low values 1.02 | locus YAL021C, strain ccr4, hits give low values 1 | locus YAL026C, strain drs2, hits give low values 0.987 | locus YAL030W, strain snc1, hits give low values 0.986 | locus YBL061C, strain skt5, hits give low values 0.99 | locus YBR009C, strain hhf1, hits give low values 0.986 | locus YBR021W, strain FUR4, hits give low values 0.995 | locus YBR023C, strain chs3, hits give low values 0.994 | locus YBR171W, strain sec66, hits give low values 0.976 | locus YBR229C, strain ROT2, hits give low values 1.02 | locus YBR231C, strain swc5, hits give low values 0.984 | locus YBR279W, strain paf1, hits give low values 0.991 | locus YCL011C, strain gbp2, hits give low values 0.996 | locus YCL016C, strain dcc1, hits give low values 0.998 | locus YCL029C, strain bik1, hits give low values 0.992 | locus YCL061C, strain MRC1, hits give low values 0.991 | locus YCL069W, strain vba3, hits give low values 1 | locus YCR088W, strain abp1, hits give low values 0.997 | locus YDL005C, strain med2, hits give low values 0.993 | locus YDL035C, strain GPR1, hits give low values 1.02 | locus YDL040C, strain nat1, hits give low values 0.99 | locus YDL074C, strain BRE1, hits give low values 1 | locus YDL101C, strain DUN1, hits give low values 1.01 | locus YDL134C, strain PPH21, hits give low values 1 | locus YDL185W, strain tfp1, hits give low values 0.968 | locus YDL192W, strain arf1, hits give low values 0.998 | locus YDR001C, strain nth1, hits give low values 0.99 | locus YDR069C, strain doa4, hits give low values 0.981 | locus YDR101C, strain arx1, hits give low values 0.995 | locus YDR137W, strain rgp1, hits give low values 1.02 | locus YDR150W, strain NUM1, hits give low values 1.02 | locus YDR159W, strain sac3, hits give low values 0.965 | locus YDR162C, strain NBP2, hits give low values 1.02 | locus YDR195W, strain ref2 0.931 | locus YDR297W, strain sur2, hits give low values 0.991 | locus YDR318W, strain mcm21, hits give low values 0.977 | locus YDR334W, strain swr1, hits give low values 0.994 | locus YDR335W, strain msn5, hits give low values 0.993 | locus YDR388W, hits give low values 0.993 | locus YDR392W, strain spt3, hits give low values 0.934 | locus YDR502C, strain sam2, hits give low values 0.998 | locus YEL003W, strain gim4, hits give low values 0.997 | locus YEL037C, strain rad23, hits give low values 1.02 | locus YEL061C, strain CIN8 (second series), hits give low values 0.988 | locus YEL061C, strain CIN8, hits give low values 1.01 | locus YER015W, strain faa2, hits give low values 0.984 | locus YER016W, strain bim1, hits give low values 0.989 | locus YER110C, hits give low values 0.985 | locus YER111C, strain swi4, hits give low values 0.989 | locus YER155C, strain BEM2 (second series), hits give low values 0.979 | locus YER155C, strain BEM2, hits give low values 1.01 | locus YER167W, strain BCK2, hits give low values 1.03 | locus YFR010W, strain ubp6, hits give low values 0.983 | locus YGL078C, strain dbp3, hits give low values 1 | locus YGL086W, strain mad1, hits give low values 0.988 | locus YGL167C, strain pmr1, hits give low values 0.985 | locus YGL173C, strain kem1, hits give low values 0.998 | locus YGL227W, strain vid30, hits give low values 0.983 | locus YGL240W, strain doc1, hits give low values 0.96 | locus YGL248W, strain PDE1, hits give low values 1.01 | locus YGL253W, strain hxk2, hits give low values 1.01 | locus YGR078C, strain PAC10, hits give low values 0.991 | locus YGR135W, strain pre9, hits give low values 0.993 | locus YGR229C, strain SMI1, hits give low values 1.02 | locus YGR252W, strain gcn5, hits give low values 1.04 | locus YHR013C, strain ard1, hits give low values 0.989 | locus YHR027C, strain rpn1, hits give low values 0.985 | locus YHR030C, strain SLT2, hits give low values 1.01 | locus YHR079C, strain IRE1 (second series), hits give low values 0.986 | locus YHR079C, strain IRE1, hits give low values 1.02 | locus YHR094C, strain hxt1, hits give low values 0.988 | locus YHR129C, strain ARP1, hits give low values 1.01 | locus YHR142W, strain chs7, hits give low values 1.01 | locus YHR200W, strain rpn10, hits give low values 0.994 | locus YIL066C, strain RNR3, hits give low values 1.01 | locus YIL073C, strain SPO22, hits give low values 1.03 | locus YIL125W, strain kgd1, hits give low values 0.995 | locus YIR030C, strain dcg1, hits give low values 0.987 | locus YJL092W, strain hpr5, hits give low values 0.99 | locus YJL095W, strain BCK1 (second series), hits give low values 0.991 | locus YJL095W, strain BCK1, hits give low values 1 and 1.01 | locus YJL115W, strain asf1, hits give low values 0.992 | locus YJL129C, strain trk1, hits give low values 0.993 | locus YJL134W, strain LCB3, hits give low values 1.01 | locus YJL154C, strain vps35, hits give low values 0.993 | locus YJL164C, strain tpk1, hits give low values 0.994 | locus YJL166W, strain qcr8, hits give low values 0.988 | locus YJL168C, strain set2, hits give low values 0.99 | locus YJL187C, strain SWE1 (second series), hits give low values 0.996 | locus YJL187C, strain SWE1, hits give low values 0.983 | locus YJR043C, strain POL32, hits give low values 0.975 | locus YJR066W, strain TOR1, hits give low values 0.983
